Bioassay records as filed in PubChem.
GPR151 activ – activators of human GPR151 | Q8TDV0 | PathHunter beta-arrestin GPR151 cells, luminescence | activation, % at 11.2 µM | hit rate 1% among 650,000 | AID 1508602; in the data active = activation above about 4.9%;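 note: 0% = median of compound wells and 100% = cells with positive control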
FBW7 activator – activators of human E3 ligase FBW7; Q969H0; AlphaScreen FBW7–phospho-cyclin E peptide binding, activator screen; normalized activity (activation), % at 26.1 µM; hit rate 0.13% among 650,000; AID 1259310; in the data active = normalized activity above about 1.9%;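 note: purified mutant Fbw7 with reduced substrate affinity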
TEAD-YAP block – TEAD-YAP interaction inhibition | hit rate 1.4% among 640,000 | HEK-TIYL cells, TEAD-Gal4/YAP UAS-luciferase luminescence | inhibition, % at 9.12 µM; in the data active = inhibition above about 32%;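 note: 0% = median of test compound wells and 100% = reference inhibitor wells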
MITF primary – human MITF inhibition, primary screen; AlphaScreen MITF homodimerization, bead proximity signal; inhibition, % at 2.6 µM; hit rate 0.91% among 650,000; AID 1259374; in the data active = inhibition above about 50%;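 note: 0% = vehicle wells with protein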
Target sequence (O75030 whole entry, looked up): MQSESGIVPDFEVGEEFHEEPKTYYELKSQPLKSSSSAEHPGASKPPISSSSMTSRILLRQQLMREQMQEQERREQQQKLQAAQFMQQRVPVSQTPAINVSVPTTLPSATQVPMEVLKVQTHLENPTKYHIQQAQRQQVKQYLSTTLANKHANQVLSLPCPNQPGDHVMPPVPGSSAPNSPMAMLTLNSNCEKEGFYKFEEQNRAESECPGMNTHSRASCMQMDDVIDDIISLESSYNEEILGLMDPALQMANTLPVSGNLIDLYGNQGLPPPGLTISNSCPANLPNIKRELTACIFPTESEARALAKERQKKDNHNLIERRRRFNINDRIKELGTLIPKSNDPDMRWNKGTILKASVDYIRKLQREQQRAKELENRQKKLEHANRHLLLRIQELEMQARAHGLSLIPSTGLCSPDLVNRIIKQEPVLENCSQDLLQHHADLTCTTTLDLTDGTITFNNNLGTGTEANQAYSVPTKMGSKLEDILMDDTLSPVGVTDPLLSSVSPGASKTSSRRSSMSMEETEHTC
MITF inh conf – human MITF inhibition, confirmation. hit rate 16% among 4,700. AlphaScreen MITF homodimerization, biotin/His-MITF beads. inhibition, % at 2.6 µM. AID 1259372. shares compounds with MITF primary;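 active = inhibition above a cutoff derived from the DMSO control wells, cut at about 28% in these data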;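 note: 0% = MITF dimer wells with DMSO only; inhibitors lower the bead chemiluminescence by keeping MITF from dimerizing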
AlphaScreen DR – optically interferes with AlphaScreen signal in dose response | hit rate 6% among 480 | shares compounds with MITF primary | AlphaScreen optical interference counterscreen, cell-free | IC50, µM; call rule not given here
AlphaScreen intf2 – optically interferes with AlphaScreen signal; shares compounds with MITF primary; LysRS AlphaScreen counterscreen, signal interference, triplicate; inhibition, % at 2.6 µM; hit rate 7.6% among 4,700;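 active = inhibition above a cutoff derived from the DMSO control wells, cut at about 30% in these data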
* = called active by the depositor; . = no result shown. Hits are enriched below; roughly 3.5% of the tested compounds scored in any of these assays.

SMILES | GPR151 activ | FBW7 activator | TEAD-YAP block | MITF primary | MITF inh conf | AlphaScreen intf2 | others
O=C(NCCOc1ccc(F)cc1)c1cccnc1 | -3 | 0 | -29 | 13 | . | .
Cc1ccc(N=c2c([N+](=O)[O-])nn(-c3cccc(C)c3)n2O)cc1 | 1 | -1 | 3 | 22 | . | .
COc1cc(CN2CCN(Cc3ccc(C(F)(F)F)cc3)CC2)cc2c1OCO2 | 1 | 0 | -12 | 61* | 3 | 37*
CCCS(=O)(=O)N1CCN(Cc2ccc(OC)cc2)CC1 | 2 | 0 | -6 | 47 | . | .
c1ccc(N2CCN(C3CCN(Cc4ccncc4)CC3)CC2)cc1 | 0 | 0 | 9 | 75* | 10 | 17
O=C(/C=C/c1ccc(-c2cccc(C(F)(F)F)c2)o1)c1ccco1 | 3 | 0 | -11 | 78* | 70* | 29 | AlphaScreen DR=>6.6
COc1ccc(CN2CCN(Cc3ccc(C(F)(F)F)cc3)CC2)c(OC)c1 | 0 | 0 | -1 | 68* | 10 | 13
CSc1ccc2nc(N3CCN(C(=O)CN(C)S(C)(=O)=O)CC3)sc2c1 | 0 | 0 | -24 | -2 | . | .
CCCCNCCOCCOc1cc(C)ccc1Cl | -1 | 0 | 0 | 54* | 11 | 8
Cc1sc2ncn(CC(=O)NCC(=O)Nc3ccc4c(c3)OCO4)c(=O)c2c1C | -2 | 0 | -8 | 55* | -1 | 14
O=C(C1CCN(Cc2ccc(F)cc2)CC1)N1CCN(c2ccccc2)CC1 | 1 | 0 | 0 | 52* | 1 | 15
FC(F)(F)c1cccc(CNc2nc(Nc3ccncc3)nc3c2ncn3-c2ccsc2)c1 | 1 | 0 | -4 | 2 | . | .
Fc1ccc(CN2CCN(Cc3ccc4ccccc4c3)CC2)cc1 | 1 | 0 | -7 | 79* | 20 | 14
O=C(N/N=C/c1ccccc1[N+](=O)[O-])c1ccccc1[N+](=O)[O-] | -1 | 0 | -46 | -4 | . | .
CCN1CCN(CCOCCOc2ccccc2Br)CC1 | 1 | 0 | 4 | 56* | 13 | 15
COc1ccccc1CNc1ccc(C(=O)Nc2ccc(C)c(F)c2)cc1[N+](=O)[O-] | 0 | 0 | 1 | -2 | . | .
O=c1c(-c2ccc(Cl)cc2)coc2cc(O)ccc12 | -4 | 0 | 16 | 4 | . | .
COc1ccc(OC)c(/C=N\NC(=O)CNc2ccccc2C)c1 | -1 | 0 | 14 | 63* | -1 | 0
COc1ccc(-c2nc(NCCCN3CCCC3=O)c3ncn(-c4ccccc4)c3n2)cc1 | 3 | 0 | 20 | 10 | . | .
c1ccc(COc2ccc(OCCCn3ccnc3)cc2)cc1 | -6 | 0 | 54* | 79* | 6 | 18
C=CCc1ccccc1OCCOCCNCCCOC | 0 | 0 | 12 | 58* | -11 | -5
COc1cc(-c2cn[nH]c2)cc2c(=O)[nH]c(Cc3cccc(NC(=O)C(C)C)c3)nc12 | 0 | 1 | -5 | 10 | . | .
O=C(CN1CCC(N2CCCCC2)CC1)NC(c1ccccc1)c1ccccc1 | 0 | 0 | -6 | 14 | . | .
COCc1cc(C)nc(SCC(=O)c2ccc([N+](=O)[O-])cc2)c1C#N | -1 | 0 | 22 | 14 | . | .
c1ccc(COc2ccc(OCCCCn3ccnc3)cc2)cc1 | -1 | 0 | -4 | 60* | 36* | 25 | AlphaScreen DR=>6.5
SMILES | GPR151 activ | FBW7 activator | TEAD-YAP block | MITF primary | MITF inh conf | AlphaScreen intf2 | others
O=[N+]([O-])c1cccc(CN2CCC(N3CCCCCC3)CC2)c1 | 3 | 1 | 1 | 67* | 2 | 6
COc1cc(CN2CCN(Cc3c[nH]c4ccccc34)CC2)cc(OC)c1OC | 1 | 0 | 8 | 56* | 17 | 17
O=C1CCCN1C(=O)CN1CCOCC1 | 0 | 0 | -9 | 53* | 3 | 6
O=S(=O)(NCc1nnc2n1CCN(Cc1cc(F)cc(F)c1)CC2)c1ccccc1 | 0 | 0 | 18 | 4 | . | .
CC(=O)Nc1ccc(S(=O)(=O)N2CCCC(c3[nH]ncc3-c3ccncc3)C2)cc1 (centres undefined) | 3 | 0 | -2 | 1 | . | .
CCOc1ccc(CN2CCN(Cc3cc(OC)c(O)c(OC)c3)CC2)cc1 | 3 | 0 | -14 | 56* | 2 | 8
c1cncc(CNc2nc(NCCN3CCOCC3)c3ncn(-c4ccsc4)c3n2)c1 | -1 | 0 | -1 | -10 | . | .
COc1cc(CN2CCN(CCO)CC2)cc(Br)c1O | 0 | 0 | -2 | 67* | -2 | 9
COc1ccc(CNc2ccnc3c(-c4cccc(C(=O)NCCN(C)C)c4)cnn23)cc1 | -1 | 0 | -52 | 1 | . | .
COc1ccc(-c2cnc(-c3ccc(/C=C/c4ccccc4)cc3)o2)cc1 | 0 | 0 | -10 | 0 | . | .
CC(C)C[C@@H]1NC(=O)[C@H]2CN(C(=O)NC3CCCCC3)CCN2C1=O | -1 | 0 | 11 | 80* | 75* | -13 | AlphaScreen DR=>6.5
COCCNC(=O)N1CCN(Cc2nc3ccccc3n2C)CC1 | 0 | 0 | 5 | 78* | 8 | 20
O=C(c1ccc(Sc2ccc(Br)cc2)c([N+](=O)[O-])c1)N1CCc2ccccc21 | 3 | 0 | 10 | 2 | . | .
COC(=O)c1ccc(C2N(O)C3CCCCC3N2O)cc1 (centres undefined) | 1 | 0 | -16 | 3 | . | .
NC(=O)c1ccc(NC(=O)COC(=O)c2cc3c(s2)CCC3)cc1 | -1 | 0 | 1 | 49 | . | .
COc1ccc(Br)cc1CN1CCN(Cc2cccnc2)CC1 | 1 | 0 | -3 | 59* | 16 | 16
Cc1cc(N2CCc3ccccc32)nc(-n2nc(C)cc2C)n1 | 0 | 0 | 0 | 7 | . | .
COc1cc(CN2CCN(Cc3ccc(F)cc3)CC2)cc2c1OCO2 | 0 | 0 | 6 | 76* | 4 | 12
Cc1cc(N=Cc2ccc([N+](=O)[O-])o2)ccc1S(=O)(=O)O | 0 | 0 | 2 | 58* | 47* | -12 | AlphaScreen DR=>6.5
CCOC(=O)COc1ccc(C=O)cc1OCC | 3 | 0 | 1 | 76* | 4 | 12
COc1cccc(C2C(C(=O)OC(C)C)=C(C)NC3=C2C(=O)CC(C)(C)C3)c1OC (centres undefined) | 0 | 1 | 5 | 64* | 11 | 17
CCOC(=O)c1[nH]c(C)c(C(=O)Nc2ccc(OC)cc2)c1C | -1 | 0 | -4 | -1 | . | .
O=C(/C=C/c1cccs1)OCc1ccccc1 | 0 | 0 | 9 | -5 | . | .
Cc1ccc2sc(-c3ccc(N4C(=O)C5C6CCC(C6)C5C4=O)cc3)nc2c1 (centres undefined) | 1 | 0 | -6 | 1 | . | .
COc1cccc(C2=N/C(=C\c3ccccc3C(F)(F)F)C(=O)O2)c1 | 1 | 0 | -3 | 11 | . | .
CCN1CCN(CCOc2ccc(C)cc2C)CC1 | 0 | 0 | 4 | 78* | -6 | -2
COc1ccc(C(C[N+](=O)[O-])C2C(=O)NC(=O)NC2=O)cc1OC (centres undefined) | -1 | 0 | -2 | 23 | . | .
COc1ccccc1CN1CCN(Cc2cccnc2)CC1 | 1 | 0 | -3 | 84* | 10 | 18
